Screening data from PubChem.
MEKK3 PB1 HTS = modulators (inhibitors or enhancers) of MEK5 binding to human MEKK3 PB1 domain | Q99759 | AID 1529 | binding response (% of control), % at 10 µM | 290,000 tested, 1.4% active | bead-based flow cytometry, Alexa488-MEK5 binding to MEKK3; actives lie on both sides; 0 = blocked by unlabeled MEK5, 100 = vehicle;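 active = binding response more than 3 SD above or below the average of its plate-row segment, actives on both sides; inconclusive = wells at one plate position flagged as instrument error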;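 also: Alexa488 bead fluorescence after subtracting the streptavidin-only scavenger bead signal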
Target sequence (Q99759 whole entry, looked up, the tested form may be a part): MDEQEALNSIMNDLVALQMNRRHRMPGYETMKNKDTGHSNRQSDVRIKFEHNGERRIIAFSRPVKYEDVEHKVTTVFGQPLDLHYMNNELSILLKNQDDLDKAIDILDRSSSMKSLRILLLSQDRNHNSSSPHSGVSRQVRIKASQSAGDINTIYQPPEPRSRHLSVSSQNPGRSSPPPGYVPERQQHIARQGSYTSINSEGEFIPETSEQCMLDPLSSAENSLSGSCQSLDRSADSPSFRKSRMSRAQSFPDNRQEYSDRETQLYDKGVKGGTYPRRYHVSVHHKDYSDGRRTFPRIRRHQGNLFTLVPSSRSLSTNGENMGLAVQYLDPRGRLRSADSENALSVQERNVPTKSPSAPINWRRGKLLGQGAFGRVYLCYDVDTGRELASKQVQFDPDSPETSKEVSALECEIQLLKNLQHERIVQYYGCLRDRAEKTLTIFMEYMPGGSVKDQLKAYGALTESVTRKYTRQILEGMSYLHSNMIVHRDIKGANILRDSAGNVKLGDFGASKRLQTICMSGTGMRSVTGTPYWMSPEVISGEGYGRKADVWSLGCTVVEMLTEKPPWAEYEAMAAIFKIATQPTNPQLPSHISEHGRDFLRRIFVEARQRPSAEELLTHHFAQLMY
MEKK2 WT-MEK5 = raises or lowers MEK5 binding to wildtype human MEKK2 PB1 domain. bead flow cytometry, Alexa488-MEK5 binding to MEKK2 WT; actives lie on both sides. Q9Y2U5. AID 1531. binding response (% of control), % at 10 µM. 290,000 tested, 1.1% active; in the data active = binding response below about 67% or above about 130%; inconclusive = no clear call, values can overlap the other calls; inactive = in between
SUMO Mot1 rescue = inhibitors of SUMOylation pathway: yeast Mot1-301 growth rescue; growth rescue, % at 18.8 µM; S. cerevisiae Mot1-301 growth rescue, ATP luminescence, 38.5C; percent above DMSO median, 100 means doubled; 320,000 tested, 1% active;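 active = every valid replicate shows activation above 250% relative to neutral control wells; inactive = the rest, any valid replicate at or below 250%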
CHT block = human CHT choline transport inhibition; B-score at 10 µM; 310,000 tested, 0.86% active; CHT-expressing cells, membrane potential dye, choline response; stronger effect = lower value; AID 488975;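 active = B-score over 3 SD under the library average, and starting fluorescence ratio not unusually high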;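 also: choline stimulus applied at its EC90 after an EC20 pre-addition; B-score computed on integrated fluorescence ratio after choline addition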
CHT PAM = allosterically activates the human high affinity choline transporter | Q9GZV3 | CHT-expressing cells, membrane potential dye, choline EC20; stronger effect = higher value; LV-AA mutant CHT in HEK293 cells | B-score at 10 µM | 310,000 tested, 0.49% active | AID 488977;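 active = initial fluorescence not abnormally high and integrated response B-score, plate-corrected, over 3 SD above library mean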
MEKK2 mut-MEK5 = signal of MEK5 binding to mutant human MEKK2 PB1 domain; bead flow cytometry, Alexa488-MEK5 binding to MEKK2 mutant; percent response, % at 10 µM; 290,000 tested, 0.35% active; AID 1530; in the data active = percent response above about 24%, passing the limit was not always enough
CHT block conf = human CHT inhibition, confirmatory screen | AID 493221 | shares compounds with CHT block | CHT activity remaining % of control (stronger effect = lower value), % at 10 µM | 2,400 tested, 70% active | CHT-expressing cells, choline membrane potential dye; LV-to-AA substituted CHT, HEK293 cells;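 active = choline transporter activity left, mean of duplicates at 10 µM, below buffer-only control mean minus 3 SD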;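 also: depolarization triggered by choline at its EC90 following an EC20 pre-addition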
HEK293 MPD ctr = activity in parental HEK293 cells lacking CHT. shares compounds with CHT block. membrane potential dye, choline response; active = decrease or increase beyond buffer ±3SD. 2,400 tested, 4% active. membrane potential ratio readout (active if shifted either direction beyond buffer ±3SD; no single direction) at 10 µM;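 also: parental cells lack the transporter so any hit is non-specific; ratio is peak minus trough fluorescence over baseline after EC90 choline challenge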
Large screens that a line does not name were inactive (follow-up assays come after a bar, where shown). In the library only some 4.1% were active in any assay of this set; here they are far more common.

O=C(COC(=O)c1cccc(C(=O)OCC(=O)NCc2ccc(F)cc2)n1)NCc1ccc(F)cc1	none
CCCCn1c(=NC(C)=O)c(C#N)cc2c(=O)n3cccc(C)c3nc21	none (no result: MEKK3 PB1 HTS, MEKK2 WT-MEK5, MEKK2 mut-MEK5)
COc1ccc(/C(O)=C2/C(=O)C(=O)N(c3ccccn3)C2c2ccc(OC)cc2)cc1 (configuration not stated)	none (no result: SUMO Mot1 rescue, CHT block, CHT PAM)
Cc1nnc(C)n1/N=C/c1cc(Br)cc(Br)c1O	CHT block -6.8 | CHT block conf 34% | HEK293 MPD ctr inactive
Cc1ccc(C)c(Nc2c([N+](=O)[O-])cc(C(=O)N3CC(=O)Nc4ccccc43)cc2[N+](=O)[O-])c1	CHT block -5.9 | CHT block conf inactive | HEK293 MPD ctr inactive
CCOc1ccc(/C=C2\SC(=S)N(NS(=O)(=O)c3ccc(C)cc3)C2=O)cc1OC	CHT block -6.1 | CHT block conf 60% | HEK293 MPD ctr inactive
COc1ccc(C)cc1Nc1nc(N)c2ccccc2n1	CHT block -13 | CHT block conf 41% | HEK293 MPD ctr inactive
CCC(C)c1nc2ccsc2c(N2CCOC2=O)c1-c1ccccc1 (configuration not stated)	none
N=C1C(c2ccccc2)=C(O)CN1c1cccc(O)c1	CHT block -6.6 | CHT block conf inactive | HEK293 MPD ctr inactive
O=C(NNC(=O)c1cccc(S(=O)(=O)N2CCN(c3ccccc3)CC2)c1)c1ccc(Cl)cc1	CHT block -5.4 | CHT block conf inactive | HEK293 MPD ctr inactive
C=C[C@@H]1c2c(F)cccc2N(S(=O)(=O)c2ccc(C)cc2)[C@H](c2ccc(C(=O)OC)cc2)C1(C#N)C#N	none (no result: MEKK3 PB1 HTS, MEKK2 WT-MEK5, CHT block, CHT PAM, MEKK2 mut-MEK5)
CCOc1cc2c3c(c1)C(C)=CC(C)(C)N3C(=O)C2=O	none
COc1cccc(-c2nc(CS(=O)(=O)CC(=O)NCCCN3CCOCC3)c(C)o2)c1	none
C(=N\n1c2ccccc2c2ccccc21)/c1ccccc1	none
CNc1nc2ccccc2n1CC(=O)c1ccccc1	none
CC1CCCCC1NC(=O)c1cccc(N2C(=O)C3C4C=CC(C4)C3C2=O)c1 (configuration not stated)	CHT block -8.4 | CHT block conf 28% | HEK293 MPD ctr inactive
C#CCOCCOCCOCCNc1nc(N2CCN(C(=O)[C@H](CC(N)=O)n3cc([C@@H](N)C(C)C)nn3)CC2)nc(N2CCN(C(=O)[C@H](CC(N)=O)n3cc([C@@H](N)C(C)C)nn3)CC2)n1	none (no result: MEKK3 PB1 HTS, MEKK2 WT-MEK5, CHT block, CHT PAM, MEKK2 mut-MEK5)
CCCOc1ccc(C(=O)NC(=S)NNC(=O)c2c(-c3ccccc3)noc2C)cc1	CHT block -12 | CHT block conf 56% | HEK293 MPD ctr inactive
FC(F)(F)c1cc(N2CCNCC2)c2ccccc2n1	none
CCCCc1cc(-c2n[nH]c(=S)o2)c2ccccc2n1	CHT block -8.4 | CHT block conf 67% | HEK293 MPD ctr inactive
CC1=C/C(=N\OS(=O)(=O)c2ccccc2)C(C)=CC1=O	CHT block -6 | CHT block conf 50% | HEK293 MPD ctr inactive
CCc1ccc(N/C(=N/c2nc(C)cc(C)n2)NC(C)=O)cc1	CHT block -5.8 | CHT block conf 58% | HEK293 MPD ctr inactive
CC(C)OP(=O)(OC(C)C)/C(C=O)=N\Nc1ccc([N+](=O)[O-])cc1	CHT block -8.4 | CHT block conf inactive | HEK293 MPD ctr inactive
Cc1c(C)n(O)c2ccc3nonc3c12	CHT block -6.8 | CHT block conf 6.2% | HEK293 MPD ctr inactive
CCN(CC(=O)Nc1c(F)cccc1F)C(=O)CCC(=O)c1ccc(C)cc1	none (no result: MEKK3 PB1 HTS, MEKK2 WT-MEK5, MEKK2 mut-MEK5)
CCC(Oc1ccc2c(c1)C(=O)CC(C)(C)O2)C(=O)NCCN1CCCCCC1 (configuration not stated)	CHT block -6.4 (no result: MEKK3 PB1 HTS, MEKK2 WT-MEK5, MEKK2 mut-MEK5) | CHT block conf 31% | HEK293 MPD ctr inactive
O=C(CSc1nc(-c2ccccc2)cc(C(F)(F)F)n1)N1CCOCC1	CHT block -5.8 | CHT block conf inactive | HEK293 MPD ctr inactive
Nc1c(-c2ccc(Cl)cc2)cnn1-c1ccccc1	none
CCC1CCCCN1S(=O)(=O)c1ccc(NC(=O)c2nc(S(C)(=O)=O)ncc2Cl)cc1 (configuration not stated)	CHT block -6.4 | CHT block conf 12% | HEK293 MPD ctr inactive
